# From PubChem BioAssay (EPA / NIEHS)
# Active and inactive are the calls of the source. Rule for the calls: active = hit-call score of the fitted dose curve at least 0.9, where 1 is the maximum; inactive = score below 0.9.
# Test: ATG_M_32_CIS: Attagene CIS-FACTORIAL HepG2 Assay for M32 Transcription Factor (Internal Marker) (AID 2282949);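 note: background control marker of the multiplexed CIS panel rather than a real target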
# Settings: HepG2 Attagene cis-factorial M32 reporter, mRNA; actives raise or lower the signal
# Method: ATG_CIS is a cell-based, multiplexed-readout assay that uses HepG2, a human liver cell line, with measurements taken at 24 hours after chemical dosing in a 24-well plate.ATG_M_32_CIS is one of 52 assay component(s) measured or calculated from the ATG_CIS assay. It is designed to make measurements of mRNA induction, a form of inducible reporter, as detected with fluorescence intensity signals by Reverse transcription polymerase chain reaction (RT-PCR) and Capillary electrophoresis technology.Data from the assay component ATG_M_32_CIS was analyzed into 1 assay endpoint. This assay endpoint, ATG_M_32_CIS, was analyzed with bidirectional fitting relative to DMSO as the negative control and baseline of activity. Using a type of inducible reporter, measures of mRNA for gain or loss-of-signal activity can be used to understand the background control at the transcription factor-level as they relate to the gene . Furthermore, this assay endpoint can be referred to as a secondary readout, because this assay has produced multiple assay endpoints where this one serves a background control function. To generalize the intended target to other relatable targets, this assay endpoint is annotated to the background measurement intended target family, where the subfamily is internal marker.
# Human liver HepG2 cells are transiently transfected with multiple reporter transcription units (MRTUs) in 6-well plates using FuGene 6 reagent (Roche; 3 ml FuGene/1 mg DNA). The MRTU constructs are regulated by a cis-regulating element (promoter). […] A major difference between the CIS and TRANS system is that in CIS activities of endogenous TFs are measured, whereas the TRANS assay evaluates changes in activities of exogenous, chimeric NR-Gal4 proteins. […] At the end of 24 hour incubation, total RNA was isolated using TriZol reagent (Invitrogen). The isolated RNA is then reverse-transcribed using oligo(dT) primer and Mo-MLV reverse transcriptase (Invitrogen) with DNAse I (Ambion) treatment for 30 min. The one-tenth of the produced cDNA was amplified by PCR using Taq DNA polymerase (Invitrogen) and two reporter sequence-specific primers. The PCR products were fluorescently labeled by primer extension with 6-arboxyfluorescein (6-FAM) 5'-labeled reporter sequence-specific primer (2 min at 95 C, 20 s at 68 C and 10 min at 72 C) and these products were digested with 5U of HpaI (New England Biolabs) for 2h at 37 C. The fragments were purified using Qiaquick PCR columns (Qiagen), analyzed on an ABI 3130xL genetic analyzer (Applied Biosystems) with peak positions identified by using a set of X-rhodamine (ROX)-labeled MapMarker1000 molecular weight standards (BioVentures). The raw capillary electrophoresis data was processed using Attagraph software (Attagene).
row,SMILES,outcome
1,CCN(CC)c1ccccc1,inactive
2,CCC1(c2ccccc2)C(=O)N=C(O)NC1=O (stereo not given),inactive
3,CO/N=C(/C(=O)OC)c1ccccc1COc1ccccc1C,inactive
4,CN(C)C(=O)Cl,inactive
5,CCC(C)(C)c1ccc(O)cc1,inactive
6,CCOP(=S)(OCC)SCSCC,inactive
7,OCC(F)(F)OC(F)(F)C(F)(F)OC(F)(F)CO,inactive
8,N#C/C=C/c1ccccc1,inactive
9,CC(O)C#N (stereo not given),inactive
10,CC(C)(C)N(NC(=O)c1ccc(Cl)cc1)C(=O)c1ccccc1,inactive
11,c1nc[nH]n1,inactive
12,c1cc2c3c(cccc3c1)CC2,inactive
13,CCCCC(CC)COP(=O)(Oc1ccccc1)Oc1ccccc1 (stereo not given),inactive
14,CCOP(=O)(O)C(N)=O,inactive
15,CCOC(=O)c1ccccc1C(=O)OCC,inactive
16,Nc1ccc(Sc2ccc(N)cc2)cc1,inactive
17,CC(C)(C)c1ccccc1OP(=O)(Oc1ccccc1)Oc1ccccc1,inactive
18,CCCCCCCc1ccc(O)cc1,inactive
19,O=P1(N(CCCl)CCCl)NCCCO1 (stereo not given),inactive
20,COC(N)=O,inactive

row,SMILES,outcome
1,O=NN1CCCC1,inactive
2,COP(N)(=S)OC,inactive
3,O=c1ssc(Cl)c1Cl,inactive
4,CC(C)CBr,inactive
5,CCOS(=O)(=O)OCC,inactive
6,CCCCc1ccccc1,inactive
7,CCCCN(CC)C(=O)SCCC,inactive
8,O=C(O)C(F)(F)C(F)(F)C(=O)O,inactive
9,O=C(O)C(F)(F)OC(F)(F)C(F)(F)OC(F)(F)F,inactive
10,Cn1[nH]nnc1=S,inactive
11,NC(=O)C(F)(F)C(F)(F)F,inactive
12,CSC(C)(C)C=NO,inactive
13,CCOP(=S)(S)OCC,inactive
14,ClC(Cl)(Cl)c1ccccc1,inactive
15,FC(F)(F)C(F)(C(F)(F)F)C(F)(F)C(F)(F)CC1CO1 (stereo not given),inactive
16,Nc1ccc2ccccc2c1,inactive
17,O=C(O)C(F)(F)OC(F)(F)C(F)(F)OC(F)(F)C(=O)O,inactive
18,Oc1ccccc1Br,inactive
19,Cc1c([N+](=O)[O-])cc2c(c1[N+](=O)[O-])C(C)(C)CC2(C)C,inactive
20,O=[N+]([O-])c1ccccc1,inactive
